Measurements: PubChem BioAssay AID1159580 (chemical genetic matrix, 2015)
Out of some 5,500 compounds screened, about 2,000 (36%) were called active. Roughly 18% stayed inconclusive and do not appear here. No stated cut-off is given here; in the data, active means normalized growth mostly below about 0.91 (no sharp cut-off); inconclusive means no clear call, values can overlap the other calls; inactive means mostly above about 0.92. The list shows a part of the results.

Assay: chemical genetic growth profiling, strain panel (AID 1159580);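 further: tested at 20 µM; growth read once vehicle control cultures reached saturation at 30 °C; 1 = growth at the plate median or of vehicle wells; lower values mean less growth of the strain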
Details: growth OD

Measured: normalized growth

COc1ccc(CC2c3cc(OC)c(OC)cc3CCN2C)cc1OC (stereo unspecified)
inactive: S. cerevisiae deletion strains, locus YAL013W, strain DEP1, active compounds read low 0.984 | S. cerevisiae deletion strains, locus YBR021W, strain FUR4, active compounds read low 1.05 | S. cerevisiae deletion strains, locus YBR229C, strain ROT2, active compounds read low 0.969 | S. cerevisiae deletion strains, locus YCL029C, strain bik1, active compounds read low 0.988 | S. cerevisiae deletion strains, locus YDL035C, strain GPR1, active compounds read low 0.997 | S. cerevisiae deletion strains, locus YDL074C, strain BRE1, active compounds read low 0.964 | S. cerevisiae deletion strains, locus YDL101C, strain DUN1, active compounds read low 0.961 | S. cerevisiae deletion strains, locus YDL134C, strain PPH21, active compounds read low 0.981 | S. cerevisiae deletion strains, locus YDL185W, strain tfp1, active compounds read low 0.951 | S. cerevisiae deletion strains, locus YDL192W, strain arf1, active compounds read low 0.994 | S. cerevisiae deletion strains, locus YDR101C, strain arx1, active compounds read low 1.01 | S. cerevisiae deletion strains, locus YDR150W, strain NUM1, active compounds read low 0.974 | S. cerevisiae deletion strains, locus YDR162C, strain NBP2, active compounds read low 0.941 | S. cerevisiae deletion strains, locus YDR318W, strain mcm21, active compounds read low 1.02 | S. cerevisiae deletion strains, locus YDR388W, active compounds read low 0.992 | S. cerevisiae deletion strains, locus YDR502C, strain sam2, active compounds read low 0.974 | S. cerevisiae deletion strains, locus YEL061C, strain CIN8, active compounds read low 0.988 | S. cerevisiae deletion strains, locus YER110C, active compounds read low 0.987 | S. cerevisiae deletion strains, locus YER155C, strain BEM2, active compounds read low 1 | S. cerevisiae deletion strains, locus YER167W, strain BCK2, active compounds read low 0.997 | S. cerevisiae deletion strains, locus YGL078C, strain dbp3, active compounds read low 0.976 | S. cerevisiae deletion strains, locus YGL086W, strain mad1, active compounds read low 1.01 | S. cerevisiae deletion strains, locus YGL248W, strain PDE1, active compounds read low 0.978 | S. cerevisiae deletion strains, locus YGR078C, strain PAC10, active compounds read low 0.967 | S. cerevisiae deletion strains, locus YGR135W, strain pre9, active compounds read low 0.957 | S. cerevisiae deletion strains, locus YGR229C, strain SMI1, active compounds read low 0.997 | S. cerevisiae deletion strains, locus YGR252W, strain gcn5, active compounds read low 1.08 | S. cerevisiae deletion strains, locus YHR030C, strain SLT2, active compounds read low 1 | S. cerevisiae deletion strains, locus YHR079C, strain IRE1 (second series), active compounds read low 0.99 | S. cerevisiae deletion strains, locus YHR094C, strain hxt1, active compounds read low 0.988 | S. cerevisiae deletion strains, locus YHR129C, strain ARP1, active compounds read low 0.987 | S. cerevisiae deletion strains, locus YHR200W, strain rpn10, active compounds read low 0.982 | S. cerevisiae deletion strains, locus YIL066C, strain RNR3, active compounds read low 0.971 | S. cerevisiae deletion strains, locus YIL073C, strain SPO22, active compounds read low 1.02 | S. cerevisiae deletion strains, locus YIL125W, strain kgd1, active compounds read low 0.983 | S. cerevisiae deletion strains, locus YIR030C, strain dcg1, active compounds read low 0.979 | S. cerevisiae deletion strains, locus YJL095W, strain BCK1, active compounds read low 0.985 | S. cerevisiae deletion strains, locus YJL134W, strain LCB3, active compounds read low 0.993 | S. cerevisiae deletion strains, locus YJL168C, strain set2, active compounds read low 0.98 | S. cerevisiae deletion strains, locus YJL187C, strain SWE1 (second series), active compounds read low 0.959 | S. cerevisiae deletion strains, locus YJR043C, strain POL32, active compounds read low 1.03 | S. cerevisiae deletion strains, locus YJR075W, strain HOC1, active compounds read low 0.926 | S. cerevisiae deletion strains, locus YKL009W, strain mrt4, active compounds read low 0.995 | S. cerevisiae deletion strains, locus YKL068W, active compounds read low 0.99 | S. cerevisiae deletion strains, locus YKL085W, strain MDH1 (second series), active compounds read low 0.97 | S. cerevisiae deletion strains, locus YKL085W, strain MDH1, active compounds read low 0.97 | S. cerevisiae deletion strains, locus YKL190W, strain CNB1, active compounds read low 0.978 | S. cerevisiae deletion strains, locus YKR001C, strain vps1, active compounds read low 1 | S. cerevisiae deletion strains, locus YLR039C, strain RIC1, active compounds read low 0.959 | S. cerevisiae deletion strains, locus YLR058C, strain SHM2, active compounds read low 0.973 | S. cerevisiae deletion strains, locus YLR102C, strain apc9, active compounds read low 0.978 | S. cerevisiae deletion strains, locus YLR262C, strain YPT6, active compounds read low 0.951 | S. cerevisiae deletion strains, locus YLR268W, strain sec22, active compounds read low 0.953 | S. cerevisiae deletion strains, locus YLR330W, strain CHS5, active compounds read low 0.998 | S. cerevisiae deletion strains, locus YLR342W, strain FKS1 (second series), active compounds read low 1.05 | S. cerevisiae deletion strains, locus YLR371W, strain rom2, active compounds read low 0.993 | S. cerevisiae deletion strains, locus YLR418C, strain cdc73, active compounds read low 0.955 | S. cerevisiae deletion strains, locus YML016C, strain PPZ1, active compounds read low 0.988 | S. cerevisiae deletion strains, locus YML032C, strain rad52, active compounds read low 1 | S. cerevisiae deletion strains, locus YML124C, strain tub3, active compounds read low 0.993 | S. cerevisiae deletion strains, locus YMR078C, strain ctf18, active compounds read low 0.989 | S. cerevisiae deletion strains, locus YMR223W, strain ubp8, active compounds read low 0.948 | S. cerevisiae deletion strains, locus YMR263W, strain SAP30, active compounds read low 0.96 | S. cerevisiae deletion strains, locus YMR307W, strain GAS1, active compounds read low 1.1 | S. cerevisiae deletion strains, locus YNL067W, strain RPL9B, active compounds read low 0.959 | S. cerevisiae deletion strains, locus YNL128W, strain TEP1, active compounds read low 0.945 | S. cerevisiae deletion strains, locus YNL153C, strain GIM3, active compounds read low 0.947 | S. cerevisiae deletion strains, locus YNL233W, strain BNI4, active compounds read low 0.979 | S. cerevisiae deletion strains, locus YNL250W, strain rad50, active compounds read low 0.97 | S. cerevisiae deletion strains, locus YNL271C, strain bni1, active compounds read low 0.987 | S. cerevisiae deletion strains, locus YNL298W, strain CLA4, active compounds read low 0.978 | S. cerevisiae deletion strains, locus YNL307C, strain MCK1, active compounds read low 0.998 | S. cerevisiae deletion strains, locus YNL322C, strain KRE1, active compounds read low 0.982 | S. cerevisiae deletion strains, locus YNR052C, strain pop2, active compounds read low 0.991 | S. cerevisiae deletion strains, locus YOL006C, strain TOP1, active compounds read low 0.936 | S. cerevisiae deletion strains, locus YOL012C, strain htz1 0.876 | S. cerevisiae deletion strains, locus YOL147C, strain pex11, active compounds read low 0.991 | S. cerevisiae deletion strains, locus YOR061W, strain CKA2, active compounds read low 0.964 | S. cerevisiae deletion strains, locus YOR069W, strain VPS5, active compounds read low 0.994 | S. cerevisiae deletion strains, locus YOR136W, strain idh2, active compounds read low 0.994 | S. cerevisiae deletion strains, locus YOR144C, strain elg1, active compounds read low 0.993 | S. cerevisiae deletion strains, locus YOR184W, strain ser1, active compounds read low 1.03 | S. cerevisiae deletion strains, locus YOR316C, strain cot1, active compounds read low 0.975 | S. cerevisiae deletion strains, locus YPL055C, strain LGE1, active compounds read low 0.935 | S. cerevisiae deletion strains, locus YPL241C, strain CIN2, active compounds read low 0.99 | S. cerevisiae deletion strains, locus YPR119W, strain clb2, active compounds read low 0.995 | S. cerevisiae deletion strains, locus YPR141C, strain kar3, active compounds read low 0.968 | S. cerevisiae deletion strains, locus YPR163C, strain tif3, active compounds read low 0.984 | S. cerevisiae deletion strains, locus YPR167C, strain met16, active compounds read low 0.979 | S. cerevisiae deletion strains, strain wtn01, active compounds read low 0.934 | S. cerevisiae strains, strain wild type, active compounds read low 0.987
